According to PubChem BioAssay AID1117361 (Southern Research Institute, 2015):
The campaign covered roughly 3,600 compounds. About 900 (25%) were called active. How the calls were made is not given here. These entries were drawn from the full list. Entries with a potency or affinity are not part of this list.

The compounds below were run against Protein Tat (Human immunodeficiency virus type 1 group M subtype B (isolate HXB2)) (UniProt P04608) (assay: inhibitors of Tat binding to TAR RNA, dose response, counter-screen for Vif-APOBEC3G degradation inhibitor project, biochemical, fluorescence polarization, FAM-labeled TAR RNA (AID 1117361)). Settings: outcome: dose series up to 100 µM unless noted; series mostly up to 100 µM.

Compound	outcome
CCCc1ccc(-c2csc(NC(=O)Cc3cccs3)n2)cc1	inactive
COC(=O)C1=C(N)Oc2cc(C)n(Cc3cccnc3)c(=O)c2C1c1cccc(OC)c1OC (stereo not given)	inactive
O=C(OCN1C(=O)c2ccccc2C1=O)C1CCCCC1	inactive
COc1cc(-c2n[nH]c(=O)o2)cc(OC)c1OC	inactive
COC(=O)/C(=C\Nc1ccccc1)NC(=O)c1ccc(Cl)cc1Cl	inactive
CCOc1ccc2nc(NC(=O)CN3CCN(c4ccccn4)CC3)sc2c1	inactive
CC1=C(C(=O)OC2CCCCC2)C(c2ccc(C)o2)C2=C(CCCC2=O)N1 (stereo not given)	inactive
CCOc1ccc(N(C(C)C(=O)NC2CCCCCC2)S(C)(=O)=O)cc1 (stereo not given)	inactive
CC(NC(=O)/C(C#N)=C/c1cn[nH]c1-c1ccccc1)c1ccccc1 (stereo not given)	inactive
CCCC[C@@H]1CNC(=S)N1CCc1cccc2ccccc12	inactive
Cc1nn(Cc2ccc(F)cc2)c(C)c1NC(=O)c1noc2c1CCc1ccccc1-2	inactive
N=c1ccn(Cc2ccc(Cl)cc2)cc1	inactive
C=CCc1c(C)nc(C)nc1N/N=C/c1ccc(F)cc1	inactive
COCCNC(=S)c1ccc(OC)cc1	inactive
CCN(CC)S(=O)(=O)c1ccc(C(=O)NCc2n[nH]c(=S)n2-c2ccccc2OC)cc1	inactive
Cc1ccc(N=Cc2nc(-c3ccco3)oc2O)cc1	inactive
Clc1ccc2nc3ccccn3c2c1	inactive
O=C(NC1CCCCC1)n1c(=O)oc2cc(S(=O)(=O)N3CCCCC3)ccc21	inactive
CC(C)Cn1c(N)c(C(=O)NCc2cccs2)c2nc3ccccc3nc21	inactive
COC(=O)c1ccc(-n2nnnc2SCC(=O)Nc2cc(OC)ccc2OC)cc1	inactive
CCOC(=O)N1CCC(N2Cc3cccc(C(=O)Nc4cc(F)ccc4F)c3C2=O)CC1	inactive
CC1(C)CC(=O)C=C(Nc2ccccc2NC(=O)c2cnccn2)C1	inactive
CCC(C)NS(=O)(=O)c1ccc(NS(=O)(=O)c2ccc(F)cc2)cc1 (stereo not given)	inactive
O=C(CCc1c[nH]c2ccccc12)N1CCN(c2ccc(O)cc2)CC1	inactive
CC(C)CN1C(=O)c2ccc(C(=O)Nc3ccc(O)cc3C(=O)O)cc2C1=O	inactive
COC(=O)c1c(NC(=O)CC2NCCNC2=O)sc2c1CCCC2 (stereo not given)	inactive
Cc1nn(CC(=O)Nc2ccccn2)c(C)c1Br	inactive
CCOCCCNC(=O)C1CCN(S(=O)(=O)CC)CC1	inactive

Compound	outcome
CCOC(=O)C(C)N1C(=O)S/C(=C\c2ccc(-c3ccccc3C(=O)O)o2)C1=O (stereo not given)	inactive
COc1cc(C(=O)Nc2cccc(-c3nc4ncccc4o3)c2C)cc(OC)c1OC	inactive
CCC1(C(N)=O)CC2C=CC1C2 (stereo not given)	inactive
CCOC(=O)C(C)Sc1nnc2n1C(C)(C)Cc1ccccc1-2 (stereo not given)	inactive
O=S1(=O)CCC(N2CCOCC2)C1 (stereo not given)	inactive
CCOC(=O)/C=C1\SC(C)C(=O)N1CC(=O)N(CCC#N)c1ccccc1 (stereo not given)	inactive
COc1ccc(C2=NO[C@@H]3C(=O)N(c4ccc(C)cc4C)C(=O)[C@H]23)cc1OC	inactive
COc1ccc(OC)c(-n2cnnn2)c1	inactive
CC(C)(C)NC(=O)C1N(c2cccnc2)C(=O)C2C(C(=O)Nc3ccccc3F)C3(C)C=CC21O3 (stereo not given)	inactive
COc1ccc(OC)c(NC(=O)CSc2nnc(C)n2Cc2ccccc2)c1	inactive
Cc1cc(SCC(=O)NCCCN2CCCC2=O)nc2ccccc12	inactive
O=C(NCCN1CCOCC1)c1cc(-c2ccc(Br)cc2)on1	inactive
CCc1nc(SCC(=O)Nc2ccc(C(=O)O)cc2)n[nH]1	inactive
S=c1[nH]nc(COc2ccc(Cl)cc2)o1	inactive
O=C(NNc1cc(Cl)cc(Cl)c1)c1c(F)cccc1Cl	inactive
S=c1nc(-c2ccc(Br)cc2)oc2c1CCCC2	inactive
CCOC(=O)N1CCN(CC(=O)c2ccc3c(c2)CCN3C(C)=O)CC1	inactive
Cc1ccc(Cc2cnc(NC(=O)/C(C#N)=C/c3ccc(-c4ccc([N+](=O)[O-])cc4)o3)s2)cc1	inactive
CC(OC(=O)c1ccc([N+](=O)[O-])o1)C(=O)NC1CCCCC1C (stereo not given)	inactive
COc1cc(O)oc1C=Nc1ccccc1	inactive
CCOc1ccccc1C1CC(=O)NC(SCC)=C1C#N (stereo not given)	inactive
O=S(=O)(Nc1ccc(Cc2ccncc2)cc1)c1ccc(Br)cc1	inactive
COc1ccc(N(CC(=O)NCCC2=CCCCC2)S(=O)(=O)c2ccccc2)cc1	inactive
O=C1CC(c2ccco2)CC(O)=C1C=NCC1CCNCC1 (stereo not given)	inactive
CCCN(CC(=O)Nc1ccccc1C)C(=O)COC(=O)c1cnc(C)cn1	inactive
CC(C)(C)NC(=O)CSc1nnc(-c2ccncc2)n1Cc1ccccc1	inactive
CCOC(=O)Cn1c(=O)oc2cc(S(=O)(=O)NC3CCCc4ccccc43)ccc21 (stereo not given)	inactive
